Pf Dd2 growth: blocks growth of Plasmodium falciparum Dd2 parasites | P. falciparum Dd2 growth, SYBR Green, 72 h; stronger effect = lower value | 94,000 tested, 2.3% active | activity change, % at 10 µM; in the data active = activity change below about -80%; inconclusive = no clear call, values can overlap the other calls
C diff growth: inhibitors of Clostridium difficile growth; 86,000 tested, 0.25% active; growth activity, negative = inhibition, % at 16 µg/mL (by protocol); Clostridium difficile clinical isolate growth, OD600, 24 h; stronger effect = lower value;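 active = mean growth activity at or below -80% and every replicate also at or below -80%; inconclusive = mean at or below -80% but some replicate above -80%; inactive = mean growth activity above -80%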;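 also: 0% = DMSO wells and -100% = levofloxacin 16 µg/mL wells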
Active calls of the source: *; ? = inconclusive; · = no result given; ! = repeats disagree. Rows were chosen to be rich in hits. Some 2.4% of all compounds tested hit in one or more screens of this group.

SMILES | Pf Dd2 growth | C diff growth
CN1c2ccc(Br)cc2[C@H]2[C@H](CCN2C(=O)C2CCCC2)[C@H]1CO | 0 | 15
CN1CCN(C(=O)C[C@H]2C[C@@H]3c4cc(NC(=O)Cc5ccncc5)ccc4O[C@@H]3[C@H](CO)O2)CC1 | 37 | ·
C[C@@H]1CN([C@@H](C)CO)C(=O)c2cccc(NC(=O)Nc3ccccc3)c2O[C@@H]1CN(C)C(=O)Nc1ccc(F)cc1 | -91* | -11
CCS(=O)(=O)N1CCCCN2[C@H](CO)[C@@H](c3ccc(C#Cc4ccccc4OC)cc3)[C@@H]2C1 | -15 | -2
C[C@H](CO)N1C[C@H](C)[C@@H](CN(C)S(=O)(=O)c2ccc(C(F)(F)F)cc2)OCc2ccccc2-c2c(n(C)c3ccccc23)C1=O | -90* | -4
C[C@@H]1CCCCO[C@@H](CN(C)S(=O)(=O)c2ccccc2)[C@H](C)CN([C@H](C)CO)C(=O)c2cc(NC(=O)Cc3ccccc3)ccc2O1 | -66 | ·
CNC[C@@H]1Oc2cc(C#Cc3cccc(OC)c3)ccc2S(=O)(=O)N([C@H](C)CO)C[C@H]1C | -69 | 14
COc1ccc2c3c([nH]c2c1)[C@H](CO)N(S(=O)(=O)c1ccc(C)cc1)CC31CN(Cc2ccccc2)C1 | -87* | -22
CC(C)COC(=O)N(C)C[C@H]1OCc2cnnn2CCCC(=O)N([C@@H](C)CO)C[C@@H]1C | -20 | ·
C[C@H](CO)N1C[C@H](C)[C@H](CN(C)S(=O)(=O)c2ccc(F)cc2)OCCCC[C@H](C)Oc2ccc(NC(=O)Cc3ccccc3)cc2C1=O | -74 | -7
CCCNC(=O)N1CC2(CN(C(=O)C3CCCC3)C2)c2c([nH]c3cc(OC)ccc23)[C@H]1CO | -25 | 0
O=C(C[C@H]1CC[C@H]2[C@@H](COC[C@@H](O)CN2C(=O)Nc2ccc(C(F)(F)F)cc2)O1)NCC1CCCCC1 | -4 | -101*!
C[C@H]1CCCCO[C@@H](CN(C)S(=O)(=O)c2ccc(Cl)cc2)[C@@H](C)CN([C@@H](C)CO)C(=O)c2cc(NS(=O)(=O)c3ccccc3)ccc2O1 | -83* | 2
C[C@@H]1CCCCO[C@H](CN(C)S(=O)(=O)c2ccccc2)[C@H](C)CN([C@H](C)CO)C(=O)c2cc(NC(=O)C3CCCCC3)ccc2O1 | -78 | -9
C[C@@H]1CN([C@@H](C)CO)C(=O)c2cc(NC(=O)CCC(F)(F)F)ccc2O[C@@H]1CN(C)Cc1ccc(C(=O)Nc2ccccc2N)cc1 | -70 | ·
C[C@H](CO)N1C[C@H](C)[C@H](CN(C)CC2CC2)OCCCC[C@H](C)Oc2ccc(NC(=O)Nc3cccc4ccccc34)cc2C1=O | -63 | 4
CCCNC(=O)N1[C@H](C#N)[C@H](c2ccc(C#Cc3ccc(F)cc3)cc2)[C@H]1CO | -86* | -3
CCNC(=O)C[C@H]1CC[C@H]2[C@@H](COC[C@@H](O)CN2C(=O)Nc2ccc(Cl)c(Cl)c2)O1 | 4 | ·
COc1ccc2c3c([nH]c2c1)[C@H](CO)N(C(=O)c1cccc(F)c1)CC31CCN(C(=O)CC2CC2)CC1 | -82* | -10
C[C@H]1CN([C@@H](C)CO)S(=O)(=O)c2ccc(C#Cc3ccncc3)cc2O[C@H]1CN(C)S(=O)(=O)c1ccccc1 | -40 | 2
CN1C(=O)c2cc(NC(=O)c3ccccc3)ccc2OC[C@@H]2O[C@H](CC(=O)O)CC[C@@H]21 | -4 | 4
COc1ccc(S(=O)(=O)N(C)C[C@H]2Oc3c(NC(=O)Nc4ccc5c(c4)OCO5)cccc3C(=O)N([C@H](C)CO)C[C@H]2C)cc1 | -14 | -6
Cc1ccc(S(=O)(=O)N(C)C[C@H]2OCCCC[C@H](C)Oc3ccc(NC(=O)Nc4ccc5c(c4)OCO5)cc3C(=O)N([C@@H](C)CO)C[C@H]2C)cc1 | -82* | ·
COc1cccc(C#Cc2ccc3c(c2)[C@@H]2[C@@H](CCN2C(=O)c2ccccc2F)[C@@H](CO)N3C)c1 | -22 | -97*
C[C@@H]1CN([C@H](C)CO)C(=O)c2cccc(NC(=O)C3CCCCC3)c2O[C@@H]1CN(C)Cc1ccc(C(=O)Nc2ccccc2N)cc1 | -84* | 3
SMILES | Pf Dd2 growth | C diff growth
C[C@@H]1CCCCO[C@H](CN(C)Cc2ccc(C(F)(F)F)cc2)[C@@H](C)CN([C@H](C)CO)C(=O)c2cc(NC(=O)c3ccccc3)ccc2O1 | -37 | 12
COc1ccc(NC(=O)Nc2ccc3c(c2)C(=O)N([C@H](C)CO)C[C@@H](C)[C@@H](CN(C)S(=O)(=O)c2ccc(Cl)cc2)OCCCC[C@H](C)O3)cc1 | -79 | -1
C[C@@H]1CN([C@@H](C)CO)C(=O)c2cccc(NS(=O)(=O)c3ccccc3)c2O[C@@H]1CN(C)C(=O)Nc1cccc2ccccc12 | -73 | -17
CNC(=O)C[C@H]1CC[C@H]2[C@@H](COc3ccc(NC(=O)Nc4ccc(C#N)cc4)cc3C(=O)N2C)O1 | 19 | 45
C[C@@H]1CN([C@H](C)CO)C(=O)c2cccc(NC(=O)NC3CCCCC3)c2O[C@H]1CN(C)C | -2 | -3
Cc1noc(C)c1NC(=O)Nc1ccc2c(c1)CC(=O)N([C@@H](C)CO)C[C@@H](C)[C@H](CN(C)Cc1ccncc1)O2 | 5 | 3
C[C@H]1CN([C@@H](C)CO)C(=O)Cc2cc(NC(=O)CCCCCC(=O)Nc3ccccc3N)ccc2O[C@@H]1CN(C)Cc1ccc2c(c1)OCO2 | -40 | -5
CCCN(C)C[C@H]1OCCCC[C@@H](C)Oc2ccc(NC(=O)c3ccncc3)cc2C(=O)N([C@@H](C)CO)C[C@H]1C | -88* | -7
C[C@@H]1CN([C@@H](C)CO)C(=O)c2cccc(NC(=O)CCCCCC(=O)Nc3ccccc3N)c2O[C@@H]1CN(C)S(=O)(=O)c1cccs1 | -92* | 1
C[C@H](CO)N1C[C@H](C)[C@H](CN(C)Cc2ccc(Cl)c(Cl)c2)OCCCC[C@H](C)Oc2ccc(NC(=O)Nc3ccc(C(F)(F)F)cc3)cc2C1=O | -8 | 20
C[C@@H]1CCCCO[C@H](CN(C)C)[C@@H](C)CN([C@H](C)CO)C(=O)c2cc(NC(=O)Nc3cccc4ccccc34)ccc2O1 | 23 | -1
COc1cccc(-c2ccc(C3[C@@H]4CN(Cc5ccccn5)C[C@H]3N4)cc2)c1 (stereo partly drawn) | -69 | 13
CCC(=O)N1CCC2(CC1)CN(S(=O)(=O)c1ccccc1)[C@@H](CO)c1[nH]c3cc(OC)ccc3c12 | -92* | -17
C[C@H]1CN([C@@H](C)CO)C(=O)c2c(c3ccccc3n2C)-c2ccccc2CO[C@@H]1CN(C)Cc1ccc(-c2ccccc2)cc1 | -92* | 17
COc1ccc(-c2ccc3c(c2)[C@H]2[C@H](CCN2Cc2ccncc2)[C@@H](CO)N3)cc1 | -82* | 58
CO[C@H]1CN(C)C(=O)c2ccc(NS(=O)(=O)c3cn(C)cn3)cc2OC[C@H](C)N(CC2CC2)C[C@@H]1C | 7 | -1
CC(=O)N[C@H]1C[C@@H]2O[C@@H](CO)CC[C@@H]2O[C@@H]1CCc1ccc(-c2ccc(F)cc2)cc1 | -25 | -4
C[C@H]1CN([C@@H](C)CO)S(=O)(=O)c2ccc(C#CC3CCCC3)cc2O[C@H]1CN(C)C(=O)c1cccc(F)c1 | -56 | ·
Cc1ccc(S(=O)(=O)Nc2ccc3c(c2)C(=O)N([C@H](C)CO)C[C@@H](C)[C@@H](CN(C)Cc2ccccc2)OCCCC[C@H](C)O3)cc1 | -62 | 8
C[C@H]1CN([C@@H](C)CO)C(=O)Cc2cc(NC(=O)Cc3ccccc3)ccc2O[C@@H]1CN(C)Cc1ccc(C(=O)Nc2ccccc2N)cc1 | -88* | 12
COc1ccc2c3c(n(C)c2c1)[C@@H](CO)N(C(=O)c1ccc(F)cc1)CC31CCN(C(=O)Nc2ccc(F)cc2)CC1 | -87* | 7
CCCN(C)C[C@H]1Oc2cc(C#Cc3cccnc3)ccc2S(=O)(=O)N([C@@H](C)CO)C[C@H]1C | -84* | -8

Bioassay records as filed in PubChem BioAssay.
